Seven molecules from PubChem BioAssay (Tox21) can be followed below.

The structures appear in SMILES notation. Values without a mark were called inactive. Results filed as inconclusive are left out. Active and inactive are the calls of the source. Unless noted, calls come from the whole dose curve.

Test [1] in a line: Nuclear factor erythroid 2-related factor 2/antioxidant responsive element (Nrf2/ARE) small molecule agonists: qHTS cell viability counter screen in human keratinocytes (AID 1919968; active = well fitted curve in the direction sought with a large enough effect in the repeat runs; an effect the other way counts as inactive or inconclusive; note: nearly all actives have a fitted effect of over 55% in size). An outline of the steps:
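After a 5 h attachment period, ARE-reporter keratinocytes were dosed with compounds in DMSO and then cultured 23 h at 37 C. Cell viability came from CellTiter-Fluor signal read after a further 1 h.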

A short description of test [2]: Nuclear factor erythroid 2-related factor 2/antioxidant responsive element (Nrf2/ARE) small molecule agonists: luciferase reporter gene qHTS assay in human keratinocytes (AID 1919969). Note: nearly all actives have a fitted effect of over 35% in size. Note: potency is the fitted concentration of half-maximal effect.
The target of test [3] is Gonadotropin-releasing hormone receptor (Homo sapiens) (UniProt P30968). As to the kind of experiment: Human gonadotropin-releasing hormone receptor (GnRHR) small molecule agonists, calcium flux assay in GnRHR-HEK293 cells (AID 1920063). Note: nearly all actives have a fitted effect of over 35% in size. The method, boiled down:
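We seeded human GnRHR-expressing HEK293 cells for 18 hours, loaded them with calcium dye for an hour at 37 C, added test compounds, and recorded fluorescence intensity kinetically for three minutes.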

The target in test [4] is KiSS-1 receptor (Homo sapiens) (UniProt Q969F8). In words: Human kisspeptin (KISS1R) small molecule agonists, calcium flux assay in KISS1R-HEK293 cells (AID 1920064; active = well fitted curve in the direction sought with a large enough effect in the repeat runs; an effect the other way counts as inactive or inconclusive). An outline of the steps: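 Kinetic calcium assay, 1 s sampling over 3 min at Ex/Em 480/540, in HEK293 cells engineered with human KISS1R; compounds delivered in DMSO after 1 h dye loading.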
KiSS-1 receptor (Homo sapiens), sequence (Q969F8 whole entry, looked up): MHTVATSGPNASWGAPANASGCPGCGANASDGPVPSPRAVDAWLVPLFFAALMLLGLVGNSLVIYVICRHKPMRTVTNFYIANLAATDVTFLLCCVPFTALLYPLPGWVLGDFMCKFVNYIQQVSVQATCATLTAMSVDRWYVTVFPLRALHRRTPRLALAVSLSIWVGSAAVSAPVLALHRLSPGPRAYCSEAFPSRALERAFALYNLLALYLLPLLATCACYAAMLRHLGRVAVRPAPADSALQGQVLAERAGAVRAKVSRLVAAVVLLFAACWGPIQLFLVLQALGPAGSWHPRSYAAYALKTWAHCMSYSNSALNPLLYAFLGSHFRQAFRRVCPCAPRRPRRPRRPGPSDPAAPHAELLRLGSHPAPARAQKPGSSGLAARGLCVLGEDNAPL
The nature of test [5]: G protein-coupled receptor (GPCR) small molecule agonists, calcium flux assay: HEK293 wild type cell line counter screen (AID 1920065). The method, boiled down:
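Calcium-sensitive dye, loaded 1 h at 37 C into cells cultured 18 h, reports compound-evoked calcium release as fluorescence (Ex/Em 480/540), measured over 3 min. Agonist mode; 15-point titrations, triplicate.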

The nature of test [6]: p53 small molecule agonists, cell-based qHTS assay with rat liver microsomes (AID 1963578). An outline of the steps:
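Read-out is beta-lactamase reporter fluorescence (LiveBLAzer, 2 h, room temperature, dark) in p53RE-bla cells treated 16 h at 37 C with compound, rat liver microsomes and NADPH, both 0.5 mg/mL final.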

The nature of test [7]: p53 small molecule agonists, cell-based qHTS assay with human liver microsomes: qHTS cell viability counter screen (AID 1963579). Note: nearly all actives have a fitted effect of over 45% in size. The method, boiled down:
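Cells carrying the p53 response-element beta-lactamase reporter are treated for 16 h at 37 C with test compounds in the presence of human liver microsomes and NADPH (both 0.5 mg/mL final); ATP-based CellTiter-Glo luminescence then reports viability.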

A short description of test [8]: p53 small molecule agonists, cell-based qHTS assay with rat liver microsomes: qHTS cell viability counter screen (AID 1963580). Note: nearly all actives have a fitted effect of over 45% in size. An outline of the steps:
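In HCT-116 cells carrying a p53 response element-bla reporter, compounds were metabolically activated in situ by rat liver microsomes with NADPH over 16 h. Cell ATP content then served as the cytotoxicity measure.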

Test [9] in a line: p53 small molecule agonists, cell-based qHTS assay: qHTS cell viability counter screen (AID 1963581). Note: nearly all actives have a fitted effect of over 45% in size. The method, boiled down: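 Following 5 h attachment, HCT-116 p53RE-bla cells took up compound for 16 h at 37 C; the reporter was read with B/G FRET substrate (2 h RT), and viability then via CellTiter-Glo ATP luminescence.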
Test [10] is described as follows: p53 small molecule agonists, cell-based qHTS assay (AID 1963582; active = well fitted activation curve with a large enough effect in the signal ratio in the repeat runs, not every such curve was filed as active; the % refers to the signal ratio). An outline of the steps: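 In this cell-based concentration-response screen, a p53 response element drives beta-lactamase; cells received DMSO-borne compounds after 5 h culture and were incubated a further 16 h before FRET substrate development.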
For test [11], the target named is 5-hydroxytryptamine receptor 2A (Homo sapiens) (UniProt P28223). As to the kind of experiment: 5-hydroxytryptamine receptor 2A (HTR2A) small molecule antagonists, cell-based qHTS assay (AID 1963586). Note: nearly all actives have a fitted effect of over 45% in size. An outline of the steps: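 Antagonist-mode intracellular calcium assay: DOI (4 nM) added after 5 min compound pre-incubation at room temperature to dye-loaded HTR2A-CHO cells. Fluorescence followed for 3 min, sampled every second.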
5-hydroxytryptamine receptor 2A (Homo sapiens), sequence (P28223 whole entry, looked up): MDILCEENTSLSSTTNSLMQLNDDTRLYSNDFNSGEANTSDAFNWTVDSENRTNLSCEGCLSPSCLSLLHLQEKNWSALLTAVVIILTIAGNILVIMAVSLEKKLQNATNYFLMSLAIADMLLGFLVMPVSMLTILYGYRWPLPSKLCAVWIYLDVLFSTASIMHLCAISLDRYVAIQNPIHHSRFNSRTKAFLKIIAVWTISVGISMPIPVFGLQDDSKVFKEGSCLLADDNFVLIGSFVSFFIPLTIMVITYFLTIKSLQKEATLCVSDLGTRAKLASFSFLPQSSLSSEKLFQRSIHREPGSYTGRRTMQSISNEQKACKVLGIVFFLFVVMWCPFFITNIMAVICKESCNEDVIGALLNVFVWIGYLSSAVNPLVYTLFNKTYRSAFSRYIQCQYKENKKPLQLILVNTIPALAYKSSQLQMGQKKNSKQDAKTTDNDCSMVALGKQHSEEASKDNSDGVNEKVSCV

Test [12] shares this target. As to the kind of experiment: 5-hydroxytryptamine receptor 2A (HTR2A) small molecule agonists, cell-based qHTS assay (AID 1963587). Note: nearly all actives have a fitted effect of over 30% in size. An outline of the steps: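 HTR2A-CHO cells, plated 18 h at 37 C/5% CO2, dye-loaded 1 h at 37 C; compounds in DMSO added by pin tool (agonist mode). Intracellular calcium flux read as kinetic fluorescence on FDSS over 2 min at 1 s intervals.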

Test [13] deals with Muscarinic acetylcholine receptor M1 (Homo sapiens) (UniProt P11229). In words: Cholinergic receptor muscarinic 1 (CHRM1) small molecule agonists, cell-based qHTS assay (AID 1963589). Note: nearly all actives have a fitted effect of over 35% in size. An outline of the steps: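 Measures agonist-induced intracellular calcium rise. Stable human CHRM1 CHO line, 1 h dye load at 37 C, compounds from DMSO, kinetic fluorescence read.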
Muscarinic acetylcholine receptor M1 (Homo sapiens), sequence (P11229 whole entry, looked up): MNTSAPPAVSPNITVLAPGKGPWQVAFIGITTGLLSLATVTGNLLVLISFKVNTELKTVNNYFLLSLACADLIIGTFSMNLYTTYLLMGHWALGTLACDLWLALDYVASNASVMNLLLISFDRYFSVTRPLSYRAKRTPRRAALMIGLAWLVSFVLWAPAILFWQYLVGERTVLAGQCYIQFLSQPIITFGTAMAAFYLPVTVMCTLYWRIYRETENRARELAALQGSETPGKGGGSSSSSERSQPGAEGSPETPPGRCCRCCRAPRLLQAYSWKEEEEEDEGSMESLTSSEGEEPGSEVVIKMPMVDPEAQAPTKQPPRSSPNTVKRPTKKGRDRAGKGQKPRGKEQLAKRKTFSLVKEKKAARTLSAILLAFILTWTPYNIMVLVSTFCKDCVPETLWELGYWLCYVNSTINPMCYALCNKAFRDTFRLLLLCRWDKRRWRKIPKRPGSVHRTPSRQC
Test [14] in a line: cAMP Responsive Elements (CRE) small molecule agonists, cell-based qHTS assay (AID 1963590). An outline of the steps:
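A CRE-responsive beta-lactamase reporter in HEK 293T cells was used. Treatment ran 3 h at 37 C; detection used LiveBLAzer B/G FRET substrate for 2 h at room temperature.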

Test [15] is described as follows: cAMP Responsive Elements (CRE) small molecule antagonists, cell-based qHTS assay (AID 1963591; active = well fitted inhibition curve with a large enough effect in the signal ratio in the repeat runs, not every such curve was filed as active; the % refers to the signal ratio). The method, boiled down:
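HEK293T cells carrying a CRE-driven beta-lactamase reporter receive compound and NKH477 (0.25 uM final) for 3 h. Fluorescence from LiveBLAzer B/G FRET substrate is read after 2 h at room temperature.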

Test [16] deals with Beta-2 adrenergic receptor (Homo sapiens) (UniProt P07550). As to the kind of experiment: Adrenergic beta2 receptor (ADRB2) small molecule antagonists, cell-based qHTS assay (AID 1963592). Note: series mostly up to about 92 µM; nearly all actives have a fitted effect of over 50% in size. The method, boiled down: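 Cells (CHO, stable ADRB2 overexpression) incubated 18-20hr at 37C; compounds added from DMSO; agonist mix (1nM isoproterenol, 100uM IBMX, 25uM Ro-20-1724) added; 0.5hr RT; d2-cAMP and anti-cAMP-cryptate added; 1hr RT; 665/615 nm read.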
Beta-2 adrenergic receptor (Homo sapiens), sequence (P07550 whole entry, looked up): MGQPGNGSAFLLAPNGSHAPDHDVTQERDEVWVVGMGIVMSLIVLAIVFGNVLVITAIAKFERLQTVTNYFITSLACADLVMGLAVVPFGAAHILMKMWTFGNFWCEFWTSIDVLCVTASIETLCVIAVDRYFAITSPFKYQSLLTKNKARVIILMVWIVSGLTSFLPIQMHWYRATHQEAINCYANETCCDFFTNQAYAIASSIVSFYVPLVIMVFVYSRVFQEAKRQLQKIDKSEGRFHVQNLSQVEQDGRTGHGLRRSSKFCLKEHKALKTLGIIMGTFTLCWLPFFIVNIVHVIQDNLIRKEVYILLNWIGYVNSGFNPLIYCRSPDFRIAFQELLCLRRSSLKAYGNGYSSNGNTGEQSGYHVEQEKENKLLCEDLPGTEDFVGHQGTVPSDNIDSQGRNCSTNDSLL

Test [17] has as its target D(2) dopamine receptor (Homo sapiens) (UniProt P14416). As to the kind of experiment: Dopamine D2 receptor (DRD2) small molecule antagonists, cell-based qHTS assay (AID 1963595; active = well fitted inhibition curve with a large enough effect in the signal ratio in the repeat runs, with a control signal flat; the % refers to the signal ratio). An outline of the steps:
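DRD2-HEK293; 0.1 mM Ro20-1724; cpd 10 min RT; NKH477 200 nM + quinpirole 12 nM, 30 min RT; HTRF cAMP (cAMP-d2/anti-cAMP cryptate), 665/620 nm ratio after 1 h.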

In test [18] the target is Muscarinic acetylcholine receptor M1 (Homo sapiens) (UniProt P11229). As to the kind of experiment: Cholinergic receptor muscarinic 1 (CHRM1) small molecule antagonists, cell-based qHTS assay (AID 1963588). Note: nearly all actives have a fitted effect of over 40% in size. Note: potency is the fitted concentration of half-maximal effect. The method, boiled down:
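CHRM1-CHO calcium-flux assay, antagonist mode. Cells were seeded 18 h, dye-loaded 1 h at 37 C and given compound for 5 min at RT, then acetylcholine was added at 50nM. FDSS fluorescence was read 3 min; 15 concentrations, three runs.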

The target in test [19] is D(2) dopamine receptor (Homo sapiens) (UniProt P14416). In words: Dopamine D2 receptor (DRD2) small molecule agonists, cell-based qHTS assay (AID 1963594). Note: nearly all actives have a fitted effect of over 35% in size. The method, boiled down: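 HEK293 cells stably expressing DRD2 were cultured 24 h at 37 C, then given Ro20-1724 (0.1 mM final) and compounds for 10 min at room temperature. NKH477 (200nM) was then added for 30 min. cAMP was read by HTRF.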
D(2) dopamine receptor (Homo sapiens), sequence (P14416 whole entry, looked up): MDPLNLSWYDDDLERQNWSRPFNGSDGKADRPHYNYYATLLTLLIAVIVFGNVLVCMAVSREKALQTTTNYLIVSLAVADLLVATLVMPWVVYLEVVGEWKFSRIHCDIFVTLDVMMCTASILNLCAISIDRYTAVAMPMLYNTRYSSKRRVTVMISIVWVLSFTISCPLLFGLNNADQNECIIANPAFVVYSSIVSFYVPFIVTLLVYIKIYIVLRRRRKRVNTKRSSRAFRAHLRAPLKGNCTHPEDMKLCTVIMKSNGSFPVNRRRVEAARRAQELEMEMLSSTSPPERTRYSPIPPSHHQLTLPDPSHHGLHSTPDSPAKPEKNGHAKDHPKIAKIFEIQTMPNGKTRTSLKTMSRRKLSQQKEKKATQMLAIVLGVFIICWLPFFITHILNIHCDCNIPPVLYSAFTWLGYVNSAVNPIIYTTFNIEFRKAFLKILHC

Gonadotropin-releasing hormone receptor (Homo sapiens), sequence (P30968 whole entry, looked up): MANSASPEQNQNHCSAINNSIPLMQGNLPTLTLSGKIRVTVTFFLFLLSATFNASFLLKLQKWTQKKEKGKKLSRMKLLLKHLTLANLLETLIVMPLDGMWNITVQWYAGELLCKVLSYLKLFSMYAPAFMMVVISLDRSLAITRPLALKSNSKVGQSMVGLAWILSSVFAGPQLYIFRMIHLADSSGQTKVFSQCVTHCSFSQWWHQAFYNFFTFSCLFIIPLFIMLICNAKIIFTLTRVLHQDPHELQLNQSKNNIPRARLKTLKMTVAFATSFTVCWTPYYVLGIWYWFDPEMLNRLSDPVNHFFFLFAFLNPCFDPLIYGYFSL

As to `O=C(Oc1ccc(Br)cc1)N1CCN2CCC1CC2`, the Potency result in [1], in [2], in test [3], in test [4], in [5] and in test [6] was “inactive” in each case. In addition, the Potency result in [7], in test [8], in test [9], in [10], in test [11] and in [12] was “inactive” in each case. Besides, the Potency entry in test [13], in test [14], in test [15], in test [16] and in test [17] was “inactive” each time.

Turning to `COc1ccc2c(C(=O)c3ccc(Cl)cc3)c(C)n(CC(=O)O)c2c1`, the Potency entry in test [1], in test [2], in test [3], in [4], in test [5] and in test [6] was “inactive” each time. For the same molecule, the Potency result in test [7], in [8], in [9], in [10], in test [12] and in test [18] was “inactive” throughout. The Potency entry in test [13], in test [14], in test [15], in [16] and in [17] was “inactive” throughout.

`CC(C1CC1)C(O)(Cn1cncn1)c1ccc(Cl)cc1` (configuration not stated): the Potency result in test [1], in [2], in test [3], in test [4], in test [5] and in test [6] was “inactive” in each case. Further, the Potency entry in [7], in test [8], in test [9], in [10], in [11] and in test [12] was “inactive” each time. The Potency entry in [18], in test [13], in test [14], in test [19] and in test [17] was “inactive” throughout.

In the case of `C#C[C@]1(O)C=C[C@H]2[C@@H]3CCC4=CC(=O)CC[C@@H]4[C@H]3CC[C@@]21CC`, the Potency result in test [1], in test [2], in test [3], in test [4], in test [5] and in test [6] was “inactive” each time. Moreover, the Potency result in test [7], in test [8], in test [9], in test [10], in test [11] and in test [12] was “inactive” in each case. Moreover, the Potency result in [18], in test [13], in test [16], in test [19] and in test [17] was “inactive” in each case.

Consider `CCCOc1nn(C(=O)NS(=O)(=O)c2ccccc2C(=O)OC)c(=O)n1C`, for which the Potency entry in test [1], in [3], in test [4], in test [5], in [6] and in test [7] was “inactive” throughout. In addition, the Potency result in [8], in test [9], in [10], in [11], in [12] and in test [18] was “inactive” throughout. The Potency entry in [13], in test [14], in test [15], in test [16], in test [19] and in test [17] was “inactive” throughout. The Potency in test [2] is 68.3 µM (active).

Consider `CC1N=C(N)OC1c1ccccc1` (configuration not stated), for which the Potency entry in test [1], in test [2], in test [3], in test [4], in test [5] and in test [6] was “inactive” in each case. In addition, the Potency result in [7], in test [8], in [9], in test [10], in test [11] and in [12] was “inactive” in each case. Moreover, the Potency result in test [18], in test [13], in [14], in test [15], in [16] and in test [19] was “inactive” throughout.

As for `COc1cccc(C(=O)NN(C(=O)c2cc(C)cc(C)c2)C(C)(C)C)c1C`, the Potency entry in test [1], in [2], in test [3], in test [4], in test [5] and in [6] was “inactive” in each case. The Potency result in [7], in test [8], in test [9], in test [10], in test [11] and in test [12] was “inactive” each time. The Potency result in test [13], in test [16], in test [19] and in test [17] was “inactive” in each case. In addition, the Potency in [18] was 14.9 µM (active).
